Screening results as filed in PubChem.
Pf Dd2 inh: Plasmodium falciparum Dd2 growth inhibition; 120,000 compounds, 4.3% hits; Potency, µM (series often up to 28.9 µM), without a hit: at the top dose activity, negative = inhibition, actives largely listed as inhibitors; P. falciparum Dd2 growth, SYBR Green, 72 h; AID 1347417; active means well fitted inhibition curve with a large enough effect;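 further: plate controls were DMSO vehicle for no effect and reference drug for full effect; nearly all actives have a fitted effect of over 65% in size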
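Infected erythrocytes (Dd2, 0.3% parasitemia, 2.5% hematocrit final) are added to compound in RPMI-1640/Albumax II medium, grown 72 h at 37C in low oxygen, then lysed with saponin/Triton-X containing SYBR Green and read by fluorescence.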
* hit, by the source's call; [ ] = remark or other dose. The entries come from a sample that favours hits as a whole. Potency means the concentration at half of the fitted maximal effect.

What do the screens show for `Cc1cnc(C2CC2)n1C1CCN(C(=O)C2CC2)CC1`?
Pf Dd2 inh: -12%

What do the screens show for `CCN(CC)c1cc(CCC(=O)NCc2ccc(Cl)cc2)ccn1`?
Pf Dd2 inh: 5µM*

Results for Cc1ccc(-c2nc3ccccn3c2Nc2ccc3c(c2)OCCO3)o1 ?
Pf Dd2 inh: -20%

Results for Cc1ccc(C)c(N2CCN(CCCNC(=O)c3cnn(-c4cccc(Cl)c4)c3C3CCN(C(=O)OC(C)(C)C)CC3)CC2)c1 ?
Pf Dd2 inh: 1.4µM*

How did Cc1cccc(NC(=O)c2ccc(N3CC4CC(C3)[C@H]3CCCC(=O)N3C4)nc2)c1 (stereo partly specified) do in these assays?
Pf Dd2 inh: inactive

How did O=C1Nc2ccccc2CC12CN([S+](=O)([O-])c1cccs1)C2 do in these assays?
Pf Dd2 inh: 1%

What do the screens show for `Cc1noc([C@H]2CCN(C(=O)Nc3ccc4c(c3)OCCO4)C[C@H]2NC(=O)C2CC2)n1`?
Pf Dd2 inh: 2%

What do the screens show for `COC(=O)[C@@H](Cc1cccnc1)NC(=O)[C@@H]1CN(C(=O)c2cccc(F)c2)CCN1C(=O)c1cccs1`?
Pf Dd2 inh: -1%

How did Cc1ccc(CN2CCc3nc(N(C)Cc4cccnc4)[nH]c(=O)c3CC2)s1 do in these assays?
Pf Dd2 inh: 62%[5.79 µM]

Results for CC(C)C(=O)N1CCN(c2nc3c(s2)CC(C(=O)NCc2ccco2)CC3)CC1 (stereo unspecified) ?
Pf Dd2 inh: 13µM*

Results for CCc1nc2c(c(-c3ccc(Cl)cc3)n1)CCN(Cc1ccc(NC(C)=O)cc1)CC2 ?
Pf Dd2 inh: 2.5µM*

Results for Cc1ccccc1-c1nc2cc(NC(=O)Cc3ccc(Cl)cc3)ccc2o1 ?
Pf Dd2 inh: 3%

How did C=CCNC(=O)[C@@H]1Cc2cn(Cc3ccncc3)c3cccc(c23)[C@H](CC(C)C)N1 do in these assays?
Pf Dd2 inh: -29%[44.1 µM]

What do the screens show for `O=C1CCN(S(=O)(=O)c2ccccc2)CCCN(Cc2cccc3[nH]ccc23)CCN1`?
Pf Dd2 inh: 7.9µM*

Results for CCC1(C(=O)Nc2ccc(C(C)C)cc2)CCCCC(=O)N1 (stereo unspecified) ?
Pf Dd2 inh: inactive

What do the screens show for `COCCNC(=O)c1nc(-c2ccccc2OC)c2cnccn12`?
Pf Dd2 inh: -8%[44.1 µM]

How did CC1CCN(C(=O)c2ccc3c(c2)C(O)CCCCCN3C)CC1 (stereo unspecified) do in these assays?
Pf Dd2 inh: inactive

How did COc1cccc(CC(=O)Nc2ccc3c(c2)CN(Cc2ccccc2F)C(=O)C(C)O3)c1 (stereo unspecified) do in these assays?
Pf Dd2 inh: inactive

How did COc1cccc([S+](=O)([O-])N2CCn3ncc(C(=O)N4CCOCC4)c3C2)c1 do in these assays?
Pf Dd2 inh: 2%

What do the screens show for `CC(=O)N1CC[C@H](c2nc3ccc(C(F)(F)F)cc3[nH]2)C1`?
Pf Dd2 inh: 27%[44.1 µM]

Results for Cc1ccc(NS(=O)(=O)c2ccccc2)c(=O)n1CC(=O)NCc1cccc(Cl)c1 ?
Pf Dd2 inh: inactive

What do the screens show for `CNC(=O)Nc1ccc(C)n(CC(=O)NCc2ccccc2C)c1=O`?
Pf Dd2 inh: -3%

How did CC(C)NC(=O)c1ccc2c(c1)N(Cc1cccc(Cl)c1)C(=O)c1ccccc1S2=O (stereo unspecified) do in these assays?
Pf Dd2 inh: 23%

Results for CCOc1ccccc1NC(=O)N1CCC(OC2CCN(S(C)(=O)=O)CC2)CC1 ?
Pf Dd2 inh: 4%

What do the screens show for `O=C(c1ccc(F)cc1)N1CCC2(CC1)CN(Cc1ccccc1)CC2CO` (stereo unspecified)?
Pf Dd2 inh: -15%

How did CCCNC(=O)CC(c1ccc(F)cc1)c1c[nH]c2ccccc12 (stereo unspecified) do in these assays?
Pf Dd2 inh: -18%

Results for COc1cccc(OCc2nc(C(=O)N3CC4C[C@@H]5CC3C[C@H](C4)C5)co2)c1 ?
Pf Dd2 inh: 10µM*

What do the screens show for `CNC(=O)C1(N2CCC[C@H]2C(=O)N2CCC[C@@H]2COC)CCCCC1`?
Pf Dd2 inh: -25%[44.1 µM]

How did COc1ccccc1CC(=O)Nc1ccc2nc(N3CCC(C)CC3)cc(C)c2c1 do in these assays?
Pf Dd2 inh: 3%

What do the screens show for `CC(C)(C(=O)O)c1cnc(N2C[C@@H](CO)[C@H](CO)C2)nc1N1CCOCC1`?
Pf Dd2 inh: 10%

What do the screens show for `CCc1ccccc1CN1CCCC12Cc1ccccc1CNC2=O` (stereo unspecified)?
Pf Dd2 inh: 8.9µM*

How did CC(=O)N1Cc2ccccc2OC2(CCN(C(=O)CCc3c[nH]c4ccccc34)CC2)C1 do in these assays?
Pf Dd2 inh: -27%

What do the screens show for `CCCOc1ccccc1C(C)Nc1nc(-c2cccnc2)nc2c1CNC2` (stereo unspecified)?
Pf Dd2 inh: 11µM*

How did CC(C)(C)c1ccc(-c2cc(C[C@H]3CNCC[C@H]3CC(=O)Nc3ccccc3)no2)cc1 do in these assays?
Pf Dd2 inh: -25%[44.1 µM]

Results for Cc1cc(C(=O)N2[C@@H]3CC[C@H]2CC(NC(=O)c2ccc(F)cc2)C3)nn1C (stereo partly specified) ?
Pf Dd2 inh: -15%

How did CCCc1ncncc1C(=O)NC1CC(c2nnc(CO)n2C2CC2)C1 (stereo unspecified) do in these assays?
Pf Dd2 inh: -2%

What do the screens show for `COCC(=O)NC[C@H]1Cn2c(-c3ccc(Cl)cc3)cnc2CO1`?
Pf Dd2 inh: inactive

Results for COc1cccc(N2C(=O)NC(=NC3CCCCC3)C23CCCN(Cc2ccc(F)cc2)C3)c1 (stereo unspecified) ?
Pf Dd2 inh: 13µM*

How did Cc1ccc(CN(C)Cc2cccn2C)cc1 do in these assays?
Pf Dd2 inh: -9%[44.1 µM]

What do the screens show for `CCCOc1ccc(C2C(=O)N(C3CCCCC3)CC(=O)N2C2CCCCC2)cc1OC` (stereo unspecified)?
Pf Dd2 inh: 24%

How did CCOc1ccc(Nc2c(S(=O)(=O)c3ccc(C)cc3)cnc3ccc(OC)cc23)cc1 do in these assays?
Pf Dd2 inh: inactive

Results for Cc1cccc(CC(=O)N2CCC(c3nn(C)c4c3COCC4)CC2)c1 ?
Pf Dd2 inh: inactive[5.79 µM]

Results for c1ccc(CNC[C@H]2Cn3c(-c4ccccc4)cnc3CO2)cc1 ?
Pf Dd2 inh: 11µM*

Results for CS(=O)(=O)N1C[C@@H]2CN(C(=O)NC3CCCC3)C[C@]2(C(=O)O)C1 ?
Pf Dd2 inh: 7%

What do the screens show for `COc1ccc(-c2nc3cc(C)ccc3cc2CN2CCCC(CO)C2)cc1OC` (stereo unspecified)?
Pf Dd2 inh: -20%

How did COc1cc(=O)n2c(c1C(=O)Nc1ccc(F)cc1Cl)CCCC2 do in these assays?
Pf Dd2 inh: 32%

What do the screens show for `CCc1ccc2nc(N3CCC(C(=O)O)CC3)sc2c1`?
Pf Dd2 inh: 21%

Results for COc1ccc(C(=O)N2C[C@@H](CO)[C@H](c3nc(C4CC4)no3)C2)cc1 ?
Pf Dd2 inh: 17%

Results for COc1ccc(C)cc1NC(=O)c1ccc2c(c1)N(C)C1CCCN1C2=O (stereo unspecified) ?
Pf Dd2 inh: inactive

Results for O=S(=O)(c1cccc(Cl)c1)c1nnn2c1nc(NC1CCCC1)c1sccc12 ?
Pf Dd2 inh: 13µM*
